Among the data in PubChem BioAssay (EPA / NIEHS) are outcome and AC50 values, retold here.

By AC50 is commonly meant the midpoint of the concentration-response curve, whichever way the signal moves.

Values joined by “and” are separate entries in the source; they are usually repeats but may differ in a detail not shown here. Equal values may be shown once. Active and inactive are the calls of the source. The calls were made as follows: active = hit-call score of the fitted dose curve at least 0.9, where 1 is the maximum; inactive = score below 0.9.

A short description of this test: CCTE_Shafer_MEA_dev_firing_rate_mean: CCTE's Neural Network Formation Assay for Mean Firing Rate, Shafer Lab (AID 2284031).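 As to AC50: curve fitted for loss of firing so AC50 reflects decreased mean firing rate.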 On the procedure:
CCTE_Shafer_MEA_dev assay is conducted using Axion Biosystems 48 well microelectrode array (MEA) plates and Maestro recording system. Each well of the MEA plate contains a grid of 16 microelectrodes embedded in the culture surface. Electrically active cells, such as neurons, can be cultured over the electrodes, and electrical activity in these cells can be recorded extracellularly. The spontaneous firing of neurons is captured from each electrode on a microsecond timescale providing both temporally and spatially precise data. […] The CCTE_Shafer_MEA_dev assay uses primary cultures of rat cortical neurons. Recordings are made on days post-plating 5, 7, 9 and 12. As these cultures mature over time, neural networks develop functional activity and form cohesive networks in which electrical activity can be highly coordinated. CCTE_Shafer_MEA_dev_firing_rate_mean is 1 of 19 assay components of the CCTE_Shafer_MEA_dev assay. It measures the frequency of spikes (action potential firings) as the total number of spikes divided by the length of the recording in a microelectrode array (MEA) using Axion Biosystems Maestro 768 channel amplifier with the AxIS adaptive spike detector. The firing rate is averaged across the active electrodes to report a well-mean value. To collapse across multiple recordings made on days post-plating 5, 7, 9 and 12, the trapezoidal area-under-the-curve of the component is calculated.Data from the assay component CCTE_Shafer_MEA_dev_firing_rate_mean was analyzed into 1 assay endpoint. This assay endpoint, CCTE_Shafer_MEA_dev_firing_rate_mean, was analyzed in the negative analysis fitting direction relative to DMSO as the negative control and baseline of activity. Using a type of functional reporter, gain or loss-of-signal activity can be used to understand electrical activity.
On the day prior to culture, each well was coated thoroughly with 150 uL of 0.05% polyethyleneimine (PEI, Sigma Cat P3143) in 50 mM HEPES (Sigma Cat H7523) at a pH of 8. The plate was incubated at 37C for one hour. PEI was rinsed out with 500 uL of sterile water three times. Plates were stored at 4C until the day of culture. This culture was plated at a seeding density of 1.5 x 10^5 cells/well on a 48-well MEA plate, prepared as described above. Cells were administered via a 25 uL media/laminin ([…]; Sigma Cat L2020-1MG) drop directly onto the microelectrode array, as adding the cells with the laminin results in better attachment than pre-coating with laminin. After 2 hours, an additional 475 uL of cortical media was added and the cells returned to the incubator. Exposure starts at day 0 of plating and is continued over twelve days of network development until the experiment is terminated. Cells are fed with fresh medium on DIV 5 and 9, following the recordings on those days. The entire volume of media in the well is exchanged and any vehicle or compound treatment is renewed. Complete details are found in OP-NHEERL/ISTD/SBB/TJS/2015-03-r0 (available on request, email shafer.tim@epa.gov). Measurement of the electrical activity is non-invasive, and recordings can be made from the same plate over multiple different days of the culture. In cortical neurons, this allows for the measurement of extracellular action potentials over the period during which networks form in the MEA plate.
With `C[C@]12C=CC(=O)C=C1CC[C@H]1[C@@H]3C[C@@H](O)[C@](O)(C(=O)CO)[C@@]3(C)C[C@H](O)[C@@]12F`, the call was inactive.
Turning to `CCN(CC)C(=S)SSC(=S)N(CC)CC`, the AC50 was 98.7 nM (active) and 42.1 nM (active).
As to `FC(F)(F)COC(OCC(F)(F)F)OCC(F)(F)F`, the compound was classed as inactive.
With `COc1cc2c(c(OC)c1OC)-c1ccc(OC)c(=O)cc1[C@@H](NC(C)=O)CC2`, the AC50 was 17.9 nM (active).
As to `OCCC(F)(F)C(F)(F)C(F)(F)C(F)(F)F`, the compound was classed as inactive.
Still for that read-out and setting: the result for `OC(Cn1cncn1)(Cn1cncn1)c1ccc(F)cc1F` reads “inactive”; that for `OC(O)(C(F)C(O)(O)C(F)(F)F)C(F)(F)F`, “inactive”.
On the same count and under the same terms, the result for `FC(F)(F)C(F)(F)C(F)(F)C(F)(F)C(F)(F)C(F)(F)I` reads “inactive”; that for `c1ccc2c(c1)-c1cccc3c1c-2cc1ccccc13`, “inactive”.
Same read-out and setting: the result for `NNC(=O)c1ccncc1` reads “inactive”; that for `Cn1cc[nH]c1=S`, “inactive”.
With `CCCC(CCC)C(=O)O`, the outcome was inactive.
Still for that read-out and setting: the result for `CC[C@H](C)C(=O)O[C@H]1C[C@H](O)C=C2C=C[C@H](C)[C@H](CC[C@@H](O)C[C@@H](O)CC(=O)O)[C@H]21` reads “inactive”.
As to `Nc1ccn([C@@H]2O[C@H](CO)[C@@H](O)[C@@H]2O)c(=O)n1`, the AC50 was 260 nM (active) and 3.02 µM (active).
Turning to `NC(=O)N1c2ccccc2C=Cc2ccccc21`, the result was inactive.
For the compound `c1ccc2cc3ccccc3cc2c1`, the compound was called inactive.
Same read-out and setting: the result for `CCOc1ccc2[nH]cc(C(=O)NCc3ccccc3)c(=O)c2n1` reads “inactive”; that for `O=C(Cl)C(F)(F)C(F)(F)C(F)(F)C(=O)Cl`, “inactive”.
Turning to `NCC(F)(F)C(F)(F)C(F)(F)C(F)(F)F`, the compound was called inactive.
